This note sets out measurements from PubChem BioAssay AID504332 (National Center for Advancing Translational Sciences (NCATS), 2011).

The whole screen tested about 350,000 compounds, of which about 31,000 (8.9%) were called active. Roughly 15% stayed inconclusive and do not appear here. This is one part of a sample in which actives are shown more often than they occur. Values without a mark were called inactive. The call rests on the fitted dose curve; in most records, active means well fitted inhibition curve with a large enough effect; inconclusive means small, poorly fitted or top-dose-only effect; inactive means no such curve, though single readings can be large or run the other way.
On the % scale 0 is the no-effect control and ±100 the full control effect; potency means the concentration at half of the fitted maximal effect.

Chain of Histone-lysine N-methyltransferase EHMT2 (Homo sapiens) (Q96KQ7 913-1193 limits assumed): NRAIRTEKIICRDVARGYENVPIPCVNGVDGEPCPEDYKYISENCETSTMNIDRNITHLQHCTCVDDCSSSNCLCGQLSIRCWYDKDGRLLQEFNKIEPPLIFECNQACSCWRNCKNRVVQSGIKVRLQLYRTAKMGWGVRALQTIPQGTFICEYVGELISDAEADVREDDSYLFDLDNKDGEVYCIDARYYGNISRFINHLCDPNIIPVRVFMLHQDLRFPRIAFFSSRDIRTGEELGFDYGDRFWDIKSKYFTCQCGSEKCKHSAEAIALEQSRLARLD

The assay has as its target Histone-lysine N-methyltransferase EHMT2 (Homo sapiens) (UniProt Q96KQ7). In words: qHTS Assay for Inhibitors of Histone Lysine Methyltransferase G9a. Further: nearly all actives have a fitted effect of over 75% in size. To be noted: G9a H3K9 monomethylation, AlphaScreen, 2 h; series mostly up to 59 µM; activity, negative = inhibition: at the top concentration. The source says: Methylated lysines, on the N-terminal tails of histone proteins serve as epigenetic markers to recruit factors that can then modify local chromatin structure to lead to functional consequences. G9a and other members of the SUV39 family of the SET domain-containing superfamily of histone lysine methyltransferases (HMT) have been identified to specifically methylate Lys9 of histone H3 (H3K9). G9a catalyzes the mono- and di-methylation of H3K9 in mammalian euchromatic regions, where the resulting H3K9me2 is indicative of transcriptional repression. […] The inhibition of G9a will result in transcriptional activation and work synergistically with DNA methyltransferase and histone deacetylase inhibitors, to kill cancer cells. This qHTS assay for identification of G9a inhibitors is a chemiluminescence based AlphaScreen (PerkinElmer). Methylation of biotinylated-histone peptide is measured through specific antibody-based detection, in conjunction with streptavidin-coated donor and anti-IgG antibody-coated acceptor beads. The method is particularly well suited for detection of inhibitors acting by the desired histone peptide competitive mechanism and is applicable to testing other HMTs. Although AlphaScreen has significant advantages with its utility in a variety of epigenetic target assays, the primary screening data provided in this deposition should be used with caution due to the prevalence of screening artifacts. An AlphaScreen counterscreen is highly recommended to be run against any putative actives to eliminate non specific artifacts. Alternatively, one can use other AlphaScreen assays in PubChem to filter out promiscuous hits. Quinn et al. A chemiluminescence-based method for identification of histone lysine methyltransferase inhibitors. Mol Biosyst 6(5): 782-8. 2010. PMID: 20567762 [2] Baell,Holloway. New substructure filters for removal of pan assay interference compounds (PAINS) from screening libraries and for their exclusion in bioassays. J Med Chem. 53(7):2719-40. 2010. PMID: 20131845 NIH Molecular Libraries Probe Production Network [MLPCN] NIH Chemical Genomics Center [NCGC] Structural Genomics Consortium (SGC) NIH Grant: 5U54 MH084681-02
To each well of a 1,536w plate, 2ul of HMT enzyme (final 20nM) were added, using a nanoliter dispenser. The G9a- and GLP-inhibitor BIX-01294 (CID: 25150857) are used as an intraplate control, with a 16-point titration in duplicate. A Kalypsys pin-tool transferred 23nl of library compound solution in DMSO to each well. Following a 15 min incubation of enzyme with compounds at room temperature, 1ul mixture of b-H3K9 peptide substrate (final 500nM) and SAM cofactor (final 20uM) were added. Reactions were allowed to proceed at room temperature for 2 hours. Methylated b-H3K9 peptide product was detected with 0.5 ug/mL rabbit polyclonal anti-monomethyl histone H3K9 antibody (Abcam Inc., Cambridge, MA) and 20 ug/mL each streptavidin-coated donor and anti-rabbit IgG acceptor AlphaScreen beads. Antibody and beads were added in a 1ul dispense, for a final volume of 4ul, and plates were incubated, protected from the light, for 10 min at room temperature. Microplates were then read on an EnVision multilabel plate reader using the 1,536 plate HTS AlphaScreen aperture (excitation time 80 ms, measurement time 240 ms).
As for `CCC1OC(c2ccc([N+](=O)[O-])cc2)=Nc2ccccc21` (stereo not drawn), the Potency is 44.7 µM (active).

For the molecule `Cn1nnnc1SCc1cc(=O)[nH]c2ccccc12`, the “activity, negative = inhibition” value is 13.3%.

As to `COc1ccccc1OCCOc1ccc(/C=N/n2cnnc2)cc1`, the “activity, negative = inhibition” value is -8.1% [at 12.7 µM].

As for `CCN(CC(=O)Nc1ccccc1C(=O)NC1CC1)Cc1cccs1`, the “activity, negative = inhibition” value is -3.89% [at 102 µM].

For the molecule `Nc1ccccc1Sc1ccc(C(F)(F)F)cc1[N+](=O)[O-]`, the Potency is 39.8 µM (active).

On to `CCCC(=O)N1CCN(c2nc3c(OC)ccc(C)c3s2)CC1`, for which the “activity, negative = inhibition” value is -5.08%.

Consider `CCc1ccc(NC(=O)CSc2nnc(-c3cnccn3)n2Cc2ccco2)cc1`, for which the “activity, negative = inhibition” value is -31.5% [at 12.7 µM].

For `CN(C)/C=C1\C=C(c2ccccc2)OC1=O`, the Potency is 39.8 µM (active).

With `O=C(NC1CC(=O)N(c2ccc(F)cc2)C1)c1cccs1` (stereo not drawn), the “activity, negative = inhibition” value is 1.13%.

Consider `Cc1c(C)n(Cc2ccc(Cl)cc2)c2ccc(C(=O)NCCCN3CCOCC3)cc12`, for which the Potency is 44.7 µM (active).

Turning to `CCOc1ccc(/C=N/NC(=O)CSc2ccccn2)cc1O`, the “activity, negative = inhibition” value is 6.98% [at 102 µM].

On to `CC(NC(=O)c1ccccc1SCC(=O)N1CCCC1)c1ccccc1` (stereo not drawn), for which the “activity, negative = inhibition” value is -21.2% [at 102 µM].

Turning to `COc1ccc2oc(=O)cc(CN3CCOCC3)c2c1`, the “activity, negative = inhibition” value is 20.4% [at 0.501 µM].

`O=C(COc1ccccc1O)NC1CCCC1`: the “activity, negative = inhibition” value was -42.6% [at 102 µM].

For the molecule `CN(C)/N=C/c1cc(Cl)cc([N+](=O)[O-])c1O`, the “activity, negative = inhibition” value is -14.3%.

As for `Cc1csc(NC(=O)C2=COCCO2)n1`, the activity, negative = inhibition was 2.32% [at 102 µM].

For `Cc1ccc2[nH]cc(CCCN3C(=O)c4ccccc4C3=O)c2c1`, the Potency is 44.7 µM (active).

Turning to `O=C(NCC(=O)N(CC1CCCO1)C(C(=O)NC1CCCCC1)c1ccccc1)c1ccco1` (stereo not drawn), the activity, negative = inhibition was 10.7% [at 102 µM].

For the molecule `CC1(C)CC(=O)c2cnc3nc4ccccc4n3c2C1`, the Potency is 17.8 µM (active).

On to `CN(C(=O)COc1ncnc2c1cnn2-c1ccccc1)C1CCCCC1`, for which the activity, negative = inhibition is 25.1% [at 0.0925 µM].

In the case of `O=C(CN1CCCCCC1)Nc1ccc(Br)cc1[N+](=O)[O-]`, the Potency is 35.5 µM (active).

`COc1ccc(-c2nc(C)c(CCNC(=O)c3ccc(C(F)(F)F)cc3)s2)cc1OC`: the “activity, negative = inhibition” value is -3.85%.

In the case of `O=C(Cn1cc(SCc2ccccc2)c2ccccc21)N1CCCCC1`, the “activity, negative = inhibition” value is -8.44%.

For the molecule `CN(Cc1ccccc1)C(=O)CCS(=O)(=O)c1cc(Br)cc2c1N(C(=O)C1CC1)CC2`, the “activity, negative = inhibition” value was -27.6%.

For the molecule `COc1ccc(OC)c(NC(=O)CSC2=Nc3ccccc3C3=NC(CC(=O)NCc4ccc(F)cc4)C(=O)N23)c1` (stereo not drawn), the “activity, negative = inhibition” value was -3.53%.

On to `CCOC(=O)c1c(S(=O)(=O)N2CCCC(C(=O)NCc3cccc(C)c3)C2)c(C)n(C)c1C` (stereo not drawn), for which the “activity, negative = inhibition” value is 5.95%.

With `CCc1cc(=O)oc2c(C)c(OCC(=O)NCCN3CCOCC3)ccc12`, the activity, negative = inhibition was -1.68% [at 102 µM].

As for `O=C(OCC(=O)N1CCOCC1)c1ccc2ccccc2c1`, the “activity, negative = inhibition” value was 0.153%.

Consider `Cc1ccc(Cl)cc1N1CCN(C(=O)CN2C(=O)COc3ccc(S(=O)(=O)N4CCOCC4)cc32)CC1`, for which the “activity, negative = inhibition” value was 0.165%.

In the case of `Cc1ccccc1OCCSc1nc2ccc(NC(=O)c3ccco3)cc2s1`, the “activity, negative = inhibition” value is -0.195%.

`CC(C)N(Cc1ccccc1)C(=O)COC(=O)c1ccccc1SCC(=O)N1CCCC1`: the “activity, negative = inhibition” value was -46.5% [at 0.501 µM].

For `CC(C)CC(N=C1NC(C)(C)Cc2ccccc21)C(=O)O` (stereo not drawn), the “activity, negative = inhibition” value was 12.6%.

With `Cc1ccc(CSc2nc(-c3ccccc3)c(C#N)c(=O)[nH]2)cc1`, the “activity, negative = inhibition” value is 16.7% [at 2.33 µM].

As to `COc1ccc(C2(C#N)CCC(C(=O)O)CC2)cc1OC1CCCC1` (stereo not drawn), the “activity, negative = inhibition” value is -32.8% [at 12.7 µM].

Take `CCOc1ccccc1NC(=S)N1CCN(c2cccc(C)c2C)CC1`: the activity, negative = inhibition is 16.7% [at 102 µM].

Turning to `COc1cccc(OCc2nnc3n2N=C(c2ccccc2)C(CC(=O)O)S3)c1` (stereo not drawn), the Potency is 44.7 µM (active).

For the molecule `CC(=O)Nn1cc2c(=O)n(C)c(=O)n(C)c2c1`, the Potency was 35.5 µM (active).

On to `Cn1c(=O)n(C)c2cc(C(=O)Nc3ccc4c(c3)OCO4)ccc21`, for which the “activity, negative = inhibition” value is -4.52% [at 102 µM].

For the molecule `Cc1ccccc1CN1CCC(CNC(=O)c2c(C)oc3ncnc(N4CCCCC4)c23)CC1`, the “activity, negative = inhibition” value was -14.7%.

For `O=C(NCc1ccco1)C(=O)c1cn(CC(=O)N2CCCCCC2)c2ccccc12`, the Potency is 50.1 µM (active).

In the case of `O=C(OCC1OC(Oc2ccc(O)cc2)C(O)C(O)C1O)c1ccccc1` (stereo not drawn), the “activity, negative = inhibition” value was 2.48% [at 12.7 µM].

For `O=C(CC(=O)N/N=C\c1ccc(F)cc1)NCCc1ccccc1`, the activity, negative = inhibition was 2.67% [at 0.501 µM].

As to `O=C(CCc1cn(Cc2ccc(F)cc2)c2ccccc12)NC1CCCCC1`, the “activity, negative = inhibition” value is -29.5%.

As for `COc1ccc(S(=O)(=O)N2CCOCC2)cc1NC(=O)Cc1c(F)cccc1Cl`, the “activity, negative = inhibition” value is 17.5% [at 12.7 µM].

Turning to `O=C(Cn1nc(Cc2cccnc2)c2ccccc2c1=O)N1CCN(c2ccccc2F)CC1`, the “activity, negative = inhibition” value was -4.08%.

As to `O=C(CSc1nc(-c2ccco2)cc(C(F)(F)F)n1)NCc1cccs1`, the “activity, negative = inhibition” value was -1.69%.

With `CS(=O)(=O)N1CCc2nc(-c3ccccc3)sc2C1`, the activity, negative = inhibition is 6.88% [at 102 µM].

On to `O=C(N/N=C\c1cc2c(cc1Cl)OCO2)c1ccc(Br)s1`, for which the activity, negative = inhibition was -6.61% [at 102 µM].
